This is a sample that favours compounds with a hit; in the whole collection about 3.5% have one here.
Anthrax LF prot – Bacillus anthracis LF protease inhibitors, primary screen, biochemical, multiplex microsphere, MLPCN library; 360,000 compounds, 0.12% hits; inhibition, % at 10 µM; Lethal factor (Bacillus anthracis), P15917; multiplex microsphere protease cleavage assay; AID 588501, 2011
BoNT-A LC inh2 – BoNT/A light chain protease inhibitors, primary screen, biochemical, flow cytometry, MLPCN library; AID 588499, 2011; 360,000 compounds, 0.17% hits; Botulinum neurotoxin type A light chain protease (Clostridium botulinum A str. ATCC 3502); multiplex microsphere protease substrate cleavage; inhibition, % at 10 µM
BoNT-F LC inh – BoNT/F light chain protease inhibitors, primary screen, biochemical, flow cytometry, MLPCN library | Botulinum neurotoxin type F light chain protease (Clostridium botulinum) | Multiplex microsphere protease cleavage assay | inhibition, % at 10 µM | 360,000 compounds, 0.22% hits | AID 588497, 2011; in the data active = inhibition above about 35%, passing the limit was not always enough; inconclusive = no clear call, values can overlap the other calls
Autofluor counter – flagged as autofluorescent in microsphere protease counterscreen; compound autofluorescence counterscreen, microsphere flow cytometry; hits give high values; fluorescence intensity (concentration not given with the values); 360,000 compounds, 3.1% hits; AID 624483; in the data active = fluorescence intensity above about 16000; inconclusive = no clear call, values can overlap the other calls
Large screens that a line does not name were inactive. Cut-off read from the data, not from the text of the source, unless noted: active = inhibition above about 30%; inconclusive = no clear call, values can overlap the other calls; inactive = below that.

Cc1ccnc(N2CCCC(C(=O)Nc3nnc(C)s3)C2)n1 (stereo not drawn)	none
CSCCC(NC(=O)OCc1ccccc1)C(=O)NCc1cccnc1 (stereo not drawn)	none
Cc1ccc(Nc2nc(C)c(CCC(C)C)c(=O)[nH]2)cc1	none
Cc1cc(NC(=O)COc2ccccc2C)ccc1NC(=O)c1cccs1	none
O=C(NCCN1CCOCC1)c1cc2sccc2n1Cc1ccc(F)cc1	none
CCn1c(SC/C=C/c2ccccc2)nnc1-c1cnccn1	Autofluor counter 21032
CCn1c(C)nc2cc(C(=O)NNS(=O)(=O)c3c(C)c(C)cc(C)c3C)ccc21	Autofluor counter 24040
CC(C)CCNC(=O)c1cnn2c(C(F)(F)F)cc(-c3ccco3)nc12	Autofluor counter 19781
CCCn1c(Nc2nc3ccccc3n2C)nc2ccccc21	none
O=S1(=O)CCN(C2CCCCCC2)CC1	none
Cc1cc(C(C)(C)C)cc(C)c1COC(=O)C1CCC(=O)N1 (stereo not drawn)	none
CCN(CC(=O)NCc1ccc(F)cc1)C(=O)c1cccnc1SC	none
N#Cc1c(N)nc2c(c1-c1ccncc1)CCCCC2	Autofluor counter 16184
c1ccc(Nc2c3c(nc4ncnn24)CCC3)cc1	none
Cc1cccc(-n2nc3c(c2NC(=O)c2ccco2)CSC3)c1C	Autofluor counter 20718
CC(C)C[C@@H]1COc2cccc(N3CCSCC3)c2S(=O)(=O)N1	none
COc1ccc(S(=O)(=O)N(CC(=O)NCc2ccncc2)Cc2ccccc2)cc1	none
COc1ccccc1CN1CCCC(CNC(=O)c2cccc3ccccc23)C1 (stereo not drawn)	BoNT-F LC inh inconclusive
CCc1nc(SCc2cc(Cl)ccc2OC)n[nH]1	Autofluor counter 17236
CCN(CC)CCN(C)C(=O)c1[nH]c(C(F)(F)F)nc1-c1ccccc1	none
CC(=O)Nc1ccc(NC(=O)C(C)OC(=O)c2cccs2)cc1 (stereo not drawn)	none
CCn1ncc(C2=NOC(C(=O)NCCc3ccccc3)C2)c1C (stereo not drawn)	none
Cc1ccc2ncc([N+](=O)[O-])n2c1	Autofluor counter 21684
COc1ccccc1Oc1cc(F)nc(N)n1	BoNT-A LC inh2 inconclusive, Autofluor counter 17544
O=c1[nH]c(CSc2nnc(-c3ccncc3)n2Cc2ccco2)nc2ccccc12	BoNT-A LC inh2 inconclusive, Autofluor counter 22482
O=C(Nc1ccc(C(F)(F)F)cc1)c1cccnc1N1CCOCC1	BoNT-A LC inh2 inconclusive, Autofluor counter 21885
O=S(=O)(Nc1ccc(Cc2ccncc2)cc1)c1ccc(Br)s1	Autofluor counter 16939
ONC(=Nc1ccc(Cl)cc1)c1ccc(Cl)cc1	Autofluor counter 24126
Cc1cc(Br)ccc1N1C(=O)CC(=O)NC1=O	Autofluor counter 20409
Cc1ccc(-c2ccc(CN3C(C(C)C)C(=O)N(Cc4cn(CCC5OCCO5)nn4)CCS3(=O)=O)cc2)c(C)c1 (stereo not drawn)	none
O=C(NC1CCCC1)C(c1ccco1)N(Cc1ccccc1)C(=O)c1csnn1 (stereo not drawn)	BoNT-A LC inh2 inconclusive, Autofluor counter 20226
O=C(Nc1ccccn1)C1CCN(S(=O)(=O)c2ccc(Cl)cc2)CC1	none
COCCN(C(=O)COC(=O)CNC(=O)c1ccc(C)cc1)c1c(N)n(Cc2ccccc2)c(=O)[nH]c1=O	none
O=C1SC(SCc2ccccc2)=N/C1=C\c1ccco1	Autofluor counter 23038
Cc1ccc(NS(=O)(=O)c2ccc3c(c2)oc(=O)n3C)cc1C	none
O=C(Nc1nccs1)c1ccc(S(=O)(=O)N2CCOCC2)cc1	none
CCOc1ccc2nc3ccc4[nH]onc4c3c2c1	BoNT-A LC inh2 inconclusive, BoNT-F LC inh 50
CCOC(=O)Cn1c(=O)oc2cc(S(=O)(=O)Nc3cc(OCC)ccc3OCC)ccc21	BoNT-A LC inh2 inconclusive, Autofluor counter 16486
c1ccc(CCNc2c3c(nc4ncnn24)CCC3)cc1	Autofluor counter 22631
CCSc1ccc(C(=O)Nc2cccc(C)n2)cc1[N+](=O)[O-]	none
CCOC(=O)Cc1csc(NC(=O)CSc2nnc(-c3ccc(NS(=O)(=O)CC)cc3)o2)n1	Autofluor counter 21681
O=C(Oc1cccnc1)c1cc(S(=O)(=O)N2CCCCC2)ccc1Cl	Autofluor counter 21012
CCc1c(C)n2nc(C)cc2[nH]c1=O	Autofluor counter 22318
Cc1cc(=O)[nH]c(SC/C=C/c2ccccc2)n1	Autofluor counter 17675
Cc1cc(C)n2nc(SCC(=O)N3CCC4(CC3)OCCO4)nc2n1	Autofluor counter 19682
COc1ccccc1N1CCN(C(=O)CSc2nc(C)cc(=O)[nH]2)CC1	Autofluor counter 17183
O=c1[nH]c(CSc2nnc(-c3ccccc3)n2C2CCCCC2)nc2ccccc12	Autofluor counter 22043
O=C(O)c1cccc(-c2csc(C(O)c3ccccc3)n2)c1 (stereo not drawn)	none
CC(C)(C)OC(=O)C[C@H]1C/C=C\C[C@H](CC(=O)N[C@H](CO)Cc2ccccc2)C(=O)N2CCC[C@H]2COC1=O	none
CCCCCCn1c(=O)n2n(c1=O)[C@@H]1CN(S(=O)(=O)c3ccc(C)cc3)C[C@]1(O)[C@@H](OC(=O)NCc1ccco1)C2	none
COc1cc(NC(=O)C2CCN(c3cnccn3)CC2)cc(OC)c1OC	none
CCNC(=O)C1CCCN(C(=O)c2cc(C)oc2C)CC1 (stereo not drawn)	none
COc1ccccc1N1CCN(Cc2ccccc2F)CC1	none
CCOc1ccc(C(C)(N)C(=O)O)cc1 (stereo not drawn)	BoNT-A LC inh2 inconclusive, Autofluor counter 22131
CN1/C(=C/C2CC(=O)N(c3cccc4ccccc34)C2=O)C(C)(C)c2ccccc21 (stereo not drawn)	Autofluor counter 20679
CCOC(=O)C1C(=O)CC(C)(O)C(C(=O)OCC)C1c1ccccc1OC (stereo not drawn)	Autofluor counter 21006
CC(=O)Nc1nc(-c2ccc(Cl)cc2)nc(C)c1C(C)=O	BoNT-F LC inh 35
O=S(=O)(Nc1nc2ccccc2nc1Cl)c1ccc(Cl)cc1	none
Cc1cc(NC(=O)CSc2nc3ccccc3s2)no1	none
N=c1n(CCN2CCCC2)c2ccccc2n1CC(O)c1ccco1 (stereo not drawn)	Autofluor counter 21466
Cc1cc(/C=C(/C#N)C(=O)Nc2ccccc2)c(C)n1-c1cccnc1	none
CCOC(=O)c1[nH]c2ccc(Br)cc2c1NC(=O)CCN1CCCC(C)(C)C1	none
O=C(Cn1ncc2c([nH]c3ccccc32)c1=O)Nc1ccc(CN2CCCCC2)cc1	none
O=C(NC1CCCCC1)C(c1ccco1)N(C(=O)c1csnn1)c1ccc(Cl)cc1 (stereo not drawn)	none
Cc1cc(=O)oc2cc(NC(=O)C(C)Oc3cccc(Cl)c3)ccc12 (stereo not drawn)	none
